The results in this text go back to PubChem BioAssay.

The source made the active and inactive calls.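 Rule for the calls, unless noted: active = inhibition above 20% together with a positive visual image hit; inconclusive = visual image hit but inhibition not above 20%; inactive = no visual image hit.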

Assay [1] is described as follows: inhibitors of TNFa-induced NFkB p65 translocation, primary screen, imaging, HUVEC, MLSMR starter and 10KST1 sets (AID 438).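 For inhibition: signal is the nuclear over cytoplasmic p65 intensity ratio per well.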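 Note: compound added about 3h40 before a 20 min TNFalpha stimulation.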 To be noted: HUVEC TNFa-induced p65 nuclear translocation; cell count: measured here: nuclei count (cytotoxicity indicator), at 2.08 µM; inhibition: at 2 µM, stronger effect = higher value, 0% TNFa-plus-vehicle, 100% no-TNFa wells.
The nature of assay [2]: reduction of polyQ htt aggregates in cells – imaging, exon1htt(103Q)mCFP cells, high-content imaging, primary screen (AID 483;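 active = visual image review flags a hit and inhibition of aggregation exceeds 20%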;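 note: compound exposure lasted 3 days before fixation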;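 for nuclei count: percent of the per-plate median nuclei count of sample wells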). To be noted: exon1htt(103Q)mCFP cell line, aggregate imaging, at 2 µM; inhibition of aggregation: stronger effect = higher value; nuclei count: measured here: cell count, toxicity.
Assay [3] can be described thus: endothelial E-selectin expression blockers – imaging, HUVEC, immunofluorescence, MLSMR starter and 10KST1 sets, primary screen (AID 487;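 active = visually confirmed hit in the image check and inhibition above 20%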;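 for inhibition: signal is fraction of cell area covered by stained E-selectin grains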;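 for nuclei count: 100% = median nuclei count of all wells on the same plate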). The conditions noted are these: HUVEC TNFalpha-induced E-selectin immunofluorescence imaging, at 2 µM; inhibition: stronger effect = higher value; nuclei count: measured here: cell number, toxicity.
The target in assay [4] is Voltage-gated potassium channel subunit beta-2 (Rattus norvegicus) (UniProt P62483). Briefly: inhibitors of rat Kvbeta2 reductase activity – biochemical, NADPH fluorescence, primary screen (AID 622;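 active = fluorescence slope higher than the sample average by over 3 SD, cut at about -0.22 in these data, passing the limit was not always enough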;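 note: slope of raw intensity against log time taken from 70 to 1610 s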). The conditions noted are these: recombinant KvBeta, 4-cyanobenzaldehyde reduction, at 10 µM, stronger effect = higher value.
Sequence of Voltage-gated potassium channel subunit beta-2 (Rattus norvegicus) (P62483 whole entry, looked up): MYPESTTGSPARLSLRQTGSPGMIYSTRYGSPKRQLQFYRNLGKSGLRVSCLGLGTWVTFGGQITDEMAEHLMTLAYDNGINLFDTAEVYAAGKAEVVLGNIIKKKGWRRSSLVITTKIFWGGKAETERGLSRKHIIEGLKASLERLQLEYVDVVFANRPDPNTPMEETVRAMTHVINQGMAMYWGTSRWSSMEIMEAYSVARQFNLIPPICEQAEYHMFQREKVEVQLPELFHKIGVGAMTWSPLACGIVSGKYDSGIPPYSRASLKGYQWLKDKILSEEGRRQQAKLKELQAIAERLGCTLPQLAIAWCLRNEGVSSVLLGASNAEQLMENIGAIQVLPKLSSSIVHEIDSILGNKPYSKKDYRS
Assay [5] has the same target. Briefly: enhancers of rat Kvbeta2 NADPH turnover – biochemical, NADPH fluorescence, primary screen (AID 623;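 active = NADPH fluorescence slope more negative than the mean of all samples by about 3 SD, 99.7% confidence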;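 note: fluorescence intensity change per second fitted from 20 to 320 s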). To be noted: Recombinant KvBeta, NADPH fluorescence decrease slope, 10 min; at 10 µM; stronger effect = lower value.
Assay [6] concerns the target Alpha-2C adrenergic receptor (Homo sapiens) (UniProt P18825). Briefly: compounds altering alpha2C-coupled GIRK flux – cell-based, HEK293 alpha2C/GIRK1/2, thallium flux, primary screen (AID 624;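 active = fluorescence slope after compound addition differing from the mean of all screened samples at 99.7% confidence, in either direction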;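 note: slope of fluorescence ratio to pre-addition baseline per second over 15 to 24 s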). The conditions noted are these: thallium flux BTC fluorescence, at 10 µM, actives lie on both sides.
Assay [7] is described as follows: blockers of RIG-like receptor reporter activation – cell-based, Sendai virus stimulus, luciferase, 10K MLSCN set, TLR/RLR signaling modifier project, primary screen (AID 602276;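 active = inhibition at or above 50% at 10 µM; inactive = inhibition below 50%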;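 note: firefly luciferase from ISG56 promoter only with Renilla not read in this screen; 0% = Sendai virus plus DMSO and 100% = medium plus DMSO without virus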). The conditions noted are these: HEK293 RL24 IRF3 luciferase reporter, at 10 µM, stronger effect = higher value. Background: A reporter such as luciferase makes a cellular process visible.
Assay [8] is described as follows: TLR3 IRF3 reporter activation blockers – cell-based, poly I:C stimulus, luciferase, 10K MLSCN set, primary screen (AID 602277;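 active = inhibition of the reporter signal at or above 50%; inactive = inhibition below 50%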). The conditions noted are these: HEK293-TLR3 RL24 IRF3 luciferase reporter, at 10 µM, stronger effect = higher value.

Sequence of Alpha-2C adrenergic receptor (Homo sapiens) (P18825 whole entry, looked up): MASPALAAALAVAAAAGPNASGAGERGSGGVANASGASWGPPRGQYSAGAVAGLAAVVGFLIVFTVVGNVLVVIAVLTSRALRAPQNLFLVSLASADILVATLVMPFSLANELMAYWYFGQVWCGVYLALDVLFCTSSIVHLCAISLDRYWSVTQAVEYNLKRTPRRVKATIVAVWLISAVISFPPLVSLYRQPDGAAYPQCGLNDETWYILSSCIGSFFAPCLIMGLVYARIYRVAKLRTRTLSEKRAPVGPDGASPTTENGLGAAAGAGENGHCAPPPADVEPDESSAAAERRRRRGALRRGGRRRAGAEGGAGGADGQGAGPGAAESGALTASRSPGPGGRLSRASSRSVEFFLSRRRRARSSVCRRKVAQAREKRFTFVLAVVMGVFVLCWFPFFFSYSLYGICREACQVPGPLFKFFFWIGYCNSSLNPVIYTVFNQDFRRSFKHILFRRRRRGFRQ

In the case of `Cn1ccnc1SCC(=O)Nc1ccc2ccccc2c1`, in assay [1], the cell count is 228. In addition, the inhibition is 9.6% (inactive) in assay [1], -14.1% (inactive) in assay [3], 2.61% (inactive) in assay [7] and -32.6% (inactive) in assay [8]. In addition, the inhibition of aggregation in assay [2] is 13.5% (inactive). Further, the nuclei count in assay [2] amounted to 120%; in assay [3] it was 105%. Also, the fluorescence slope in assay [4] is -0.519 (inactive). In assay [5], the NADPH fluorescence slope is -4.1e-05 (inactive). Further, the slope in assay [6] is 0.00777 (inactive).
Consider `CC(C)[C@H](NC(=O)OC(C)(C)C)c1nnc(SCc2cccc(F)c2)o1`, for which the cell count in assay [1] was 859. In addition, the inhibition in assay [1] is 0% (inactive); in assay [3], -63.9% (inactive); in assay [7], 9.92% (inactive); in assay [8], 19.5% (inactive). In addition, the inhibition of aggregation in assay [2] was 15.1% (inactive). For the same molecule, the nuclei count in assay [2] is 101%; in assay [3], 122%. Besides, in assay [4], the fluorescence slope was -0.46 (inactive). Besides, the NADPH fluorescence slope in assay [5] is -4.1e-06 (inactive). Besides, the slope in assay [6] is 0.00385 (inactive).
For the molecule `Cc1nnc(SCC(=O)N(C(C)C)C(C)C)nc1C`, the cell count in assay [1] was found to be 430. The inhibition in assay [1] was 7% (inactive); in assay [3], -106% (inactive); in assay [7], 6.7% (inactive); in assay [8], 8.25% (inactive). Also, in assay [2], the inhibition of aggregation is -8.2% (inactive). For the same molecule, the nuclei count in assay [2] was 101%; in assay [3], 115%. For the same molecule, the fluorescence slope in assay [4] was -0.599 (inactive). For the same molecule, the NADPH fluorescence slope in assay [5] is -3.9e-05 (inactive). Also, the slope in assay [6] is 0.00322 (inactive).
Consider `CCCNC(=O)CS(=O)(=O)Cc1nc(-c2cccc(OC)c2)oc1C`, for which the cell count in assay [1] was 781. Moreover, the inhibition in assay [1] was 3.5% (inactive); in assay [3], -52% (inactive); in assay [7], 9.03% (inactive); in assay [8], -7.6% (inactive). Moreover, the inhibition of aggregation in assay [2] was 12.5% (inactive). Also, the nuclei count in assay [2] is 99.7%; in assay [3], 127%. The fluorescence slope in assay [4] is -0.543 (inactive). Further, the NADPH fluorescence slope in assay [5] was 4.4e-05 (inactive). In assay [6], the slope is 0.007 (inactive).
On to `CCOc1ccccc1NC(=O)CSc1nnc2c(CC)c(C)nc(N)n12`, for which, in assay [1], the cell count is 340. Also, the inhibition in assay [1] was -6.8% (inactive); in assay [3], 9.7% (inactive); in assay [7], -6.38% (inactive); in assay [8] it was 98.4% (active). The inhibition of aggregation in assay [2] is 1.5% (inactive). For the same molecule, the figures for the nuclei count in assay [2] and in assay [3] were 99.1% and 92.7%, respectively. In assay [4], the fluorescence slope was -0.305 (inactive). For the same molecule, the NADPH fluorescence slope in assay [5] was -4e-05 (inactive). Further, the slope in assay [6] is 0.00576 (inactive).
On to `CC(C)(C)SCCNC(=O)COc1ccc(Cl)cc1`, for which the cell count in assay [1] was determined as 237. Further, the inhibition was 3.4% (inactive) in assay [1], -272% (inactive) in assay [3], -15.2% (inactive) in assay [7] and -2.28% (inactive) in assay [8]. The inhibition of aggregation in assay [2] was 19.9% (inactive). Also, the nuclei count in assay [2] was found to be 83.8%; in assay [3], 147%. Besides, the fluorescence slope in assay [4] was -0.419 (inactive). For the same molecule, the NADPH fluorescence slope in assay [5] is 1.6e-05 (inactive). Further, in assay [6], the slope was 0.00681 (inactive).
On to `COc1ccccc1OCCOc1ccccc1/C=N/n1cnnc1`, for which the cell count in assay [1] amounted to 375. The inhibition is -3.8% (inactive) in assay [1], -66.6% (inactive) in assay [3], -3.21% (inactive) in assay [7] and -1.03% (inactive) in assay [8]. The inhibition of aggregation in assay [2] is -14.3% (inactive). Moreover, the nuclei count in assay [2] is 94.1%; in assay [3] it was 103%. The fluorescence slope in assay [4] is -0.402 (inactive). Besides, the NADPH fluorescence slope in assay [5] was -2.8e-05 (inactive). Further, the slope in assay [6] is 0.00507 (inactive).
In the case of `O=C(Nc1sc2c(c1C(=O)NCc1ccco1)CCCC2)c1ccc2c(c1)OCO2`, the cell count in assay [1] came out at 563. Further, the inhibition in assay [1] is -10.1% (inactive); in assay [3], -56% (inactive); in assay [7] it was -29.8% (inactive); in assay [8], -179% (inactive). Further, the inhibition of aggregation in assay [2] was 2.5% (inactive). Besides, the nuclei count in assay [2] was 103%; in assay [3], 117%. The fluorescence slope in assay [4] was -0.517 (inactive). For the same molecule, the NADPH fluorescence slope in assay [5] is 3.8e-06 (inactive). Further, the slope in assay [6] is 0.00669 (inactive).
For `CCc1nc(C)ccc1OCC(=O)O`, in assay [1], the cell count was 332. For the same molecule, the inhibition in assay [1] was 1% (inactive); in assay [3], 9.9% (inactive); in assay [7] it was -11.9% (inactive); in assay [8], -14.7% (inactive). Further, the inhibition of aggregation in assay [2] is -30% (inactive). Besides, the nuclei count in assay [2] came out at 89.2%; in assay [3] it was 102%. Further, the fluorescence slope in assay [4] is -0.459 (inactive). The NADPH fluorescence slope in assay [5] was -6.3e-05 (inactive). Besides, the slope in assay [6] is 0.00578 (inactive).
Regarding `CCCNC(=O)NC(C(=O)OC)C12CC3CC(CC(C3)C1)C2` (stereo not given), the cell count in assay [1] was determined as 308. The inhibition in assay [1] was -6.2% (inactive); in assay [3] it was -52.3% (inactive); in assay [7] it was 12.2% (inactive); in assay [8], 23.2% (inactive). Also, the inhibition of aggregation in assay [2] was 19.6% (inactive). Also, the results for the nuclei count in assay [2] and in assay [3] were 76.7% and 123%, respectively. Further, the fluorescence slope in assay [4] was -0.321 (inactive). Moreover, the NADPH fluorescence slope in assay [5] was -1.6e-05 (inactive). For the same molecule, the slope in assay [6] was 0.00242 (inactive).
For `Cc1cc(NC(=O)CCCN2C(=O)c3cccnc3C2=O)no1`, the cell count in assay [1] stood at 429. The inhibition in assay [1] was 5.6% (inactive); in assay [3] it was -64.2% (inactive); in assay [7] it was -4.41% (inactive); in assay [8] it was 13.4% (inactive). For the same molecule, in assay [2], the inhibition of aggregation is 17.7% (inactive). In addition, the values for the nuclei count in assay [2] and in assay [3] were 100% and 79.6%, respectively. The fluorescence slope in assay [4] was -0.459 (inactive). In assay [5], the NADPH fluorescence slope was 1.6e-05 (inactive). Further, in assay [6], the slope was 0.00763 (inactive).
For the molecule `COc1cccc(C2CC(c3ccc(C)cc3)n3nc(N)nc3N2)c1` (stereo not given), the cell count in assay [1] came out at 510. Also, the inhibition in assay [1] was -0.9% (inactive); in assay [3] it was -34.1% (inactive); in assay [7], 9.08% (inactive); in assay [8], 24.7% (inactive). Moreover, the inhibition of aggregation in assay [2] was -5.2% (inactive). The nuclei count in assay [2] and in assay [3] was 106% each time. The fluorescence slope in assay [4] is -0.615 (inactive). Also, the NADPH fluorescence slope in assay [5] is -2.8e-06 (inactive). Also, the slope in assay [6] is 0.00794 (inactive).
For the molecule `COc1ccc(C)cc1NC(=O)CSc1nnnn1Cc1ccccc1`, the cell count in assay [1] came out at 709. For the same molecule, the inhibition is -1.6% (inactive) in assay [1], 8.3% (inactive) in assay [3], -7.12% (inactive) in assay [7] and 13.4% (inactive) in assay [8]. Besides, in assay [2], the inhibition of aggregation is -27.3% (inactive). Further, the nuclei count in assay [2] amounted to 107%; in assay [3], 124%. Also, in assay [4], the fluorescence slope was -0.528 (inactive). The NADPH fluorescence slope in assay [5] was -1.1e-05 (inactive). The slope in assay [6] is 0.00685 (inactive).
With `Cc1ccc2[nH]c(=O)c(CN(CCCN3CCOCC3)C(=O)Nc3cccc(Cl)c3)cc2c1`, the cell count in assay [1] was 724. In addition, the inhibition in assay [1] is 21.3% (inactive); in assay [3] it was 8% (inactive); in assay [7], 13.4% (inactive); in assay [8], 4.8% (inactive). Moreover, in assay [2], the inhibition of aggregation is -15.9% (inactive). Also, the nuclei count in assay [2] was 89%; in assay [3] it was 131%. In assay [4], the fluorescence slope was -0.597 (inactive). Besides, the NADPH fluorescence slope in assay [5] is -5.2e-05 (inactive). Further, the slope in assay [6] is 0.00418 (inactive).
On to `COc1ccccc1N1CCN(c2cc(=O)n(Cc3ccc(F)cc3)c(=O)[nH]2)CC1`, for which the cell count in assay [1] was 503. Moreover, the inhibition was -2.8% (inactive) in assay [1], 11.7% (inactive) in assay [3], 17.1% (inactive) in assay [7] and 29.3% (inactive) in assay [8]. The inhibition of aggregation in assay [2] is 2% (inactive). Besides, the nuclei count was found to be 44% in assay [2] and 106% in assay [3]. Further, the fluorescence slope in assay [4] was -0.569 (inactive). In addition, the NADPH fluorescence slope in assay [5] was -3.7e-05 (inactive). The slope in assay [6] was 0.00657 (inactive).

As usually defined, the inhibition is the change of the read-out against control, counted positive when it falls.
